# HSF1 inh = HSF1 inhibitors in luciferase reporter cells, primary screen, cell-based, NIH3T3, luminescence. NIH3T3-HGL HSE-luciferase, MG132-induced, luminescence 8 h; active compounds read low. activity change, negative = inhibition, % at 7.5 µM (by protocol). 300,000 compounds, 0.77% hits;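 active = more than half of replicate wells show activity change below -50%, luminescence cut by over half; inconclusive = some wells, but at most half, below -50%; inactive = no replicate well below -50%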;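 note: luciferase reports HSF-1 transcriptional activity via heat shock element; 0% = median of DMSO wells and -100% = zero luminescence signal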
# esBAF inh = Bmi1 luciferase reporter increase in mESCs, primary screen, esBAF inhibitor project, mouse ES cells, Bmi1 luciferase knock-in, single point; reporter increase, % at 12.5 µM; 24 h; 100% = twice the neutral-well signal; 350,000 compounds, 2% hits; AID 602393, 2012; in the data active = activation above about 40%; inconclusive = no clear call, values can overlap the other calls;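 note: 0% = median of the plate's neutral control wells and 100% = double that signal; a rise in the Bmi1 reporter signal indicates esBAF inhibition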
# SMARCA2 activ = SMARCA2 (BRM) function activators, primary screen, cell-based, luminescence, high throughput; AID 652017, 2013; 370,000 compounds, 1% hits; activation, % at 9.1 µM; MG213 cells, MMTV-luciferase reporter, dexamethasone, overnight; in the data active = activation above about 7.8%;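 note: 0% = vehicle wells and 100% = reference activator wells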
# MITF act = activators of MITF-driven TRPM1 promoter reporter, primary screen, cell-based, SK-MEL-5, luciferase, single point; 300,000 compounds, 0.75% hits; SK-MEL-5 TRPM1-promoter luciferase, 24 h; % of positive control, neutral wells = 0; activation, % at 12.5 µM; AID 588334, 2011;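 active = mean activation of at least 80% with every replicate also reaching 80%; inconclusive = mean reaches 80% but some replicate falls short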;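 note: 0% = neutral control wells and 100% = parthenolide positive control wells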
# HSF1 activator = HSF-1 activators, primary screen, NIH3T3-HGL cells, MG132 stress, luminescence, single point. NIH3T3-HGL HSF-1 luciferase reporter, 8 h; 100% = twice DMSO control signal. activation, % at 9 µM. 300,000 compounds, 1.7% hits;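 active = mean replicate activation of at least 50% with a set share of replicates each reaching 50%; inconclusive = only one of those two conditions met; inactive = mean below 50% and too few replicates reaching it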;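 note: 0% = median of the neutral control wells and 100% = twice that signal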
# Wnt bcat act = Wnt/beta-catenin pathway activators, primary screen, cell-based, plate reader, single point; 300,000 compounds, 1.2% hits; AID 743398, 2014; activation, % at 9.35 µM; Wnt/beta-catenin reporter cell assay, activator; in the data active = activation above about 30%, passing the limit was not always enough; inconclusive = no clear call, values can overlap the other calls;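 note: 0% = neutral control wells and 100% = positive control wells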
# Numbers without * were called inactive; ? = inconclusive; nt = no result given. Sampled rows, rich in hits. Any-hit rate of the full collection: about 4.3%.
SMILES,HSF1 inh,esBAF inh,SMARCA2 activ,MITF act,HSF1 activator,Wnt bcat act
Cc1ccc(/C=C/C(=O)c2ccc(N3CCOCC3)cc2)s1,-5,nt,3,91*,-16,11
CCN1/C(=C(\O)c2ccccc2)C(=O)c2ccccc2S1(=O)=O,-70*,-4,0,-4,-78,0
COc1cc2c(cc1OC)-c1cc(Nc3ccc(N(C)C)cc3)nc(=O)n1CC2,-3,nt,7.8*,27,1,0
C[C@@H]1CN([C@@H](C)CO)C(=O)c2cc(-c3cccc(C(=O)N(C)C)c3)cnc2O[C@H]1CN(C)S(=O)(=O)c1ccccc1,nt,4,nt,nt,nt,nt
O=C(CCCCCn1c(=S)[nH]c2cc3c(cc2c1=O)OCO3)N1CCN(C(=O)c2ccco2)CC1,-67*,5,-3,nt,-76,-8
CC(C)(C)NC(=O)NC(=O)COc1ccc(Br)cc1Br,46,nt,2,32,74*,?
Cc1cc2c(nn1)CCc1nonc1-2,-13,1,nt,-2,-10,0
CCCNC(=O)[C@@H]1[C@@H](CO)[C@@H]2Cn3c(ccc(/C=C/c4ccccc4)c3=O)[C@H]1N2C(=O)c1ccncc1,nt,0,nt,nt,nt,nt
Cc1ccc(-c2nc(NC(=O)CSc3nnnn3-c3ccccc3)ns2)cc1,-8,84*,0,17,0,-6
O=C(c1ccc(Cl)cc1)c1cnc(Nc2ccccc2Cl)s1,7,57*,2,99*,15,nt
C[C@H]1CN([C@@H](C)CO)C(=O)c2cccc(NS(=O)(=O)c3ccccc3)c2O[C@@H]1CN(C)Cc1ccc(-c2ccccc2)cc1,nt,-8,nt,nt,nt,nt
COc1ccc(N(CC(=O)Nc2cccc(C(=O)O)c2)S(=O)(=O)c2c(C)noc2C)cc1,nt,0,-3,nt,nt,nt
C[C@H](NC(=O)C[C@H]1C=C[C@@H](NC(=O)C2CC2)[C@@H](CO)O1)c1ccccc1,nt,0,nt,nt,nt,nt
O=C(NCC[C@@H]1CC[C@H](NC(=O)C2CC2)[C@@H](CO)O1)Nc1ccc(Cl)cc1,nt,9,nt,nt,nt,nt
c1ccc(N2CCN(c3nc4cc5c(cc4s3)OCCO5)CC2)cc1,12,48*,1,nt,36,?
CC1CCc2onc(C(=O)O)c2C1 (centres undefined),-11,-10,-1,-5,-22,0
CCCNC(=O)N1C[C@@H](C)[C@H](OC)CN(C)C(=O)c2ccc(NC(=O)C3CCC3)cc2OC[C@@H]1C,nt,-4,nt,nt,nt,nt
C[C@H]1CN([C@@H](C)CO)C(=O)c2cc(C3=CCCCC3)cnc2O[C@@H]1CN(C)C(=O)c1ccccc1,nt,-1,nt,nt,nt,nt
COC(C(=O)N1CCC(n2nccc2NC(=O)C2CC2)CC1)c1ccccc1 (centres undefined),12,44*,3,47,20,17
CCNC(=O)C[C@H]1CC[C@@H]2[C@H](COC[C@H](O)CN2C(=O)Nc2cccc(OC)c2)O1,nt,-2,nt,nt,nt,nt
O=C(NC(=S)Nc1cccc(NC(=S)NC(=O)c2ccccc2)c1)c1ccccc1,nt,66*,0,1,nt,-3
Fc1ccccc1-c1nc(-c2ccncc2)no1,21,?,6,nt,35,55*
O=C1OC(NC(=O)c2ccccc2)C(n2cc(CO)nn2)=C1Cl (centres undefined),-62*,6,-3,5,-67,nt
Cc1ccc(N2C(=O)c3cccc4c([N+](=O)[O-])ccc(c34)C2=O)c2cccnc12,-31,-18,-3,-74,-42,41*
Cn1cnc(S(=O)(=O)N2CC[C@@H]3[C@H](CO)Nc4ccc(C#Cc5ccccc5F)cc4[C@@H]32)c1,nt,3,nt,nt,nt,nt
SMILES,HSF1 inh,esBAF inh,SMARCA2 activ,MITF act,HSF1 activator,Wnt bcat act
C[C@H](CO)N1C[C@H](C)[C@H](CN(C)Cc2ccncc2)OCCCC[C@H](C)Oc2ccc(NC(=O)Nc3ccc(F)cc3)cc2C1=O,nt,3,nt,nt,nt,nt
Cc1ccc(CC(=O)c2ccc(Cl)cc2)cc1,17,?,5,92*,25,-2
COC(=O)C1=NN(C(=O)c2ccccc2)C(O)(c2ccc([N+](=O)[O-])cc2)C1 (centres undefined),191,0,-2,nt,273*,-2
CC(C)CC#Cc1cnc2c(c1)C(=O)N([C@@H](C)CO)C[C@H](C)[C@@H](CN(C)Cc1ccc(C(=O)O)cc1)O2,nt,6,nt,nt,nt,nt
C[C@H]1CN([C@@H](C)CO)C(=O)c2cc(C#CC3CCCC3)cnc2O[C@@H]1CN(C)S(C)(=O)=O,nt,-1,nt,nt,nt,nt
CC(C)(CO)CNC(=O)CCc1nnc(CCCc2ccccc2)o1,-2,nt,2,24,16,29
CCCNC(=S)NC1CC2CCCC(C1)N2Cc1ccc(F)cc1 (centres undefined),-61*,1,-1,nt,-69,0
C[C@H](CO)N1C[C@H](C)[C@@H](CN(C)Cc2ccc3c(c2)OCO3)Oc2ccc(NS(=O)(=O)c3cn(C)cn3)cc2C1=O,nt,-4,nt,nt,nt,nt
O=C(Nc1nc(-c2ccco2)cs1)c1ccccc1,13,36,3,?,29,nt
Cc1nc(NC(=O)c2ccc(Cl)cc2)sc1Cc1ccc2c(c1)OCO2,-1,6,-4,-1,5,2
CCCCNC(=O)C1(C)CCCCN1C(=O)c1cccs1 (centres undefined),nt,1,-3,nt,nt,39*
COc1ccc(N/C=C\C(=O)c2ccc(Br)cc2)cc1OC,-5,nt,3,46,3,0
O=C(C[C@H]1C=C[C@@H](NC(=O)c2ccncc2)[C@H](CO)O1)Nc1ccc(-c2ccccc2)cc1,nt,5,nt,nt,nt,nt
C[C@H](CO)N1C[C@H](C)[C@H](CN(C)S(=O)(=O)c2ccccc2)Oc2ccc(NS(=O)(=O)c3ccc(F)cc3)cc2C1=O,nt,-8,nt,nt,nt,nt
O=C(NCc1nnc(SCC(=O)N2CCCc3ccccc32)o1)c1ccco1,-9,3,1,-8,7,46*
O=C(NCc1ccc2c(c1)OCO2)Nc1cccc(Cl)c1,5,67*,6,80*,32,11
C[C@@H]1CN([C@H](C)CO)C(=O)Cc2cc(NC(=O)Nc3ccc(F)cc3)ccc2O[C@H]1CN(C)S(=O)(=O)c1ccc(Cl)cc1,nt,0,nt,nt,nt,nt
C[C@@H]1CN([C@H](C)CO)C(=O)c2cc(NS(C)(=O)=O)ccc2O[C@@H]1CN(C)S(=O)(=O)c1cn(C)cn1,nt,-1,nt,nt,nt,nt
O=C(CCc1nc(-c2cccs2)no1)NCc1ccc(F)cc1Cl,-85*,-35,-2,3,-88,-2

# Screening data: PubChem, several laboratories
